Consider 40 compounds from PubChem BioAssay (EPA / NIEHS).

Activity calls are given as the source filed them. The calls were made as follows: active = hit-call score of the fitted dose curve at least 0.9, where 1 is the maximum; inactive = score below 0.9.

Read-out in this assay: Intercellular Adhesion Molecule 1 (ICAM1), ICAM1 (gene 3383)
In words: LTEA_HepaRG_ICAM1: Life Technologies and Expression Analysis (LTEA) Assay for Intercellular Adhesion Molecule 1 (ICAM1) using HepaRG (AID 2283507). The settings on record: mRNA level, 48 h; actives raise or lower the signal. The procedure:
LTEA_HepaRG is a cell based, multiplexed-readout assay that uses HepaRG, a human liver cell line, with measurements taken at 48 hours after chemical dosing on a 96-well plate.LTEA_HepaRG_ICAM1 is one of 102 assay component(s) measured in the LTEA HepaRG cell culture assay. It is a marker of Fibrosis.Data from the assay component LTEA_HepaRG_ICAM1 was analyzed into 1 endpoint. This assay endpoint, LTEA_HepaRG_ICAM1, was analyzed with bidirectional fitting relative to DMSO as the negative control and baseline of activity. Using a type of inducible reporter, measures of mRNA induction for gain or loss-of-signal activity can be used to understand regulation of transcription factor activity. To generalize the intended target to other relatable targets, this assay endpoint is annotated to the cell adhesion molecules intended target family, where the subfamily is Immunoglobulin CAM.
A total of 1060 chemcials from the ToxCast library were tested in eight-point concentration-response experiments. Cell culture and cytotoxicity assays were conducted at Thermo Fisher Scientific's Custom Services facility (Madison, WI). A single lot of human HepaRG cells (Thermo Fisher Scientific, Frederick, MD) was used for the cell culture experiments. 96-well format collagen type I coated plates of human HepaRG cells were prepared using established methods. Briefly, cryopreserved HepaRG cells were thawed, plated at a density of approximately 100,000 cells/well in HepaRG Thaw, Plate, and General Purpose media (HPRG770, Thermo Fisher Scientific), and incubated for 48 hours. 0.5% DMSO was selected as vehicle control to balance the requisite need of DMSO in HepaRG cultures to maintain differentiation (for example, baseline metabolism, proportions of hepatocytes vs. cholangiocytes), while enabling further hepatic receptor pathway activation (for example, PXR and CAR) in response to chemical exposure. 48 hours after plating, the culture medium was replaced with HepaRG Serum-Free Incudtion Media. Cells were exposed to each test chemical in duplicate and maintained in CO2 incubators for another 48 hours. Chemical plates were thawed to room temperature and 200x concentrations of treatment groups were prepared. 8-point conentration-reponse curves were made with the highest exposure at 100 uM, followed by half-log dilutions, all in 0.5% DMSO. Each test plate contained variouse controls, induction positive controls (1mM phenobarbital), cytotoxicity positive controls ([…] aflatoxin B1), vehicle controls (0.5% DMSO), and total lysis controls (0.5% DMSO). Cell morphology images were taken using an Essen IncuCyte FLR automated microscope, with six 96-well plates imaged in about 24 minutes. Images were captured and exported and JPEG files. Spent culture media was transfered to black-well plates for the LDH assay, and remaining media was sorted at -80 C for later use. Cells were treated with RLT buffer and frozen until shipped for gene expression analysis. Total RNA was isolated from the cell suspension in 75 uL of Buffer RLT (Qiagen, Germantown, MD 20874) by Quintiles/Expression Analysis (Durham, NC) using a custom isolation procedure. Total RNA from each plate well was transferred to a preamplification plate. Fluidigm's 96.96 Dynamic ArrayTM (Fluidigm, Amsterdam, the Netherlands) technology was used for gene expression analyses by quantitative reverse transcription polymerase chain reaction (qRT-PCR, performed by Quintiles/Expression Analysis, Durham, NC)89. Standard TaqManTM Assays (Applied Biosystems/ThermoFisher Scientific, Foster City, CA) were used to assess the expression of 93 genes selected based on their selectivity and sensitivity to important hepatic receptors known to be modulated by environmental chemicals; importance in human hepatocyte functionality; and hepatotoxicity. […]
Consider `Cc1ccc(C)c(C)c1`, for which the call was inactive.

For the compound `CCCCCCC(=O)OCC`, the compound was called inactive.

By AC50 is commonly meant the concentration at which the activity in the assay is half-maximal. On to `CCc1c(C(=O)NN2CCCCC2)nn(-c2ccc(Cl)cc2Cl)c1-c1ccc(Br)cc1`, for which the concentration at half-maximal activity (AC50) was 26.6 µM (active).

For the compound `Cc1cccc(C)c1O`, the call was inactive.

As to `CC(C)c1ccc(C(=O)N=C(N)N)cc1S(C)(=O)=O`, the AC50 was 0.388 µM (active).

In the case of `CCCCCC(=O)O`, the result was inactive.

As for `CC(=O)C(C)=CC1C(C)=CCCC1(C)C` (stereo not given), the compound was classed as inactive.

`C[Si]1(C)O[Si](C)(C)O[Si](C)(C)O[Si](C)(C)O1`: the compound was called inactive.

Consider `CC(=O)OC/C=C(\C)CCC=C(C)C`, for which the compound was classed as inactive.

As for `CC=Cc1ccc(O)c(OC)c1`, the result was inactive.

On to `O=C(OCCCCCOC(=O)c1ccccc1)c1ccccc1`, for which the AC50 was 3.24 µM (active).

On to `Cc1ccc(Cl)cc1`, for which the outcome was inactive.

As for `NCC1(Cc2noc(=O)[nH]2)CCCCC1`, the compound was called inactive.

For the compound `O=[N+]([O-])C(CO)(CO)CO`, the compound was classed as inactive.

Take `Cc1cc(NC(=O)C(=O)O)cc(C)c1Oc1ccc(O)c2c1CCC2`: the call was inactive.

As for `Cc1oc(-c2ccccc2)nc1CCOc1cccc2c1ccn2CCC(=O)O`, the AC50 was 85.6 µM (active).

`OC[C@@H](O)[C@@H](O)[C@H](O)[C@H](O)CO`: the call was inactive.

On to `CC1=C(/C=C/C(C)=C/C=C/C(C)=C/CO)C(C)(C)CCC1`, for which the compound was classed as inactive.

With `FC(F)(F)C(F)(F)C(F)(F)C(F)(F)C(F)(F)C(F)(F)CCI`, the call was inactive.

Consider `COc1ccc2c(c1)c(CC(=O)O)c(C)n2C(=O)c1ccc(Cl)cc1`, for which the outcome was inactive.

With `Nc1ccc(S(=O)(=O)c2ccc(N)cc2)cc1`, the compound was classed as inactive.

In the case of `Cc1nc(-c2ccc3c(c2)CCN(CCC2CCC(NC(=O)/C=C/c4ccc(F)cc4)CC2)CC3)no1` (stereo not given), the compound was called inactive.

On to `COc1ccc(C)cc1N`, for which the compound was classed as inactive.

Take `NC(=O)Cn1c(=O)cc(CCN2CCN(c3nccc4sccc34)CC2)c2ccc(F)cc21`: the AC50 was 50 µM (active).

With `NS(=O)(=O)c1cc2c(cc1Cl)NCNS2(=O)=O`, the outcome was inactive.

For the compound `CCCCC(CC)COC(=O)CC(C(=O)OCC(CC)CCCC)S(=O)(=O)O` (stereo not given), the compound was classed as inactive.

On to `Cc1ccc2ncccc2c1`, for which the result was inactive.

Turning to `Cc1c(C(=O)O)c(O)cc2c1C(=O)c1c(O)c([C@@H]3O[C@H](CO)[C@@H](O)[C@H](O)[C@H]3O)c(O)c(O)c1C2=O`, the result was inactive.

Take `CCCCCCCCCCCCCO`: the result was inactive.

As to `CCOC(=O)CCC(=O)OCC`, the outcome was inactive.

In the case of `CCOc1ccc2c(c1)C(C)=CC(C)(C)N2`, the call was inactive.

Consider `CCCCCCCCCCCCCCCC`, for which the compound was called inactive.

For the compound `CCCCCCCCCCCC(=O)OC`, the outcome was inactive.

As for `COC(=O)c1ccc(O)cc1`, the compound was classed as inactive.

In the case of `Cc1ccc(C)c(O)c1C`, the outcome was inactive.

Consider `Cc1ccc(C(C)C)c(O)c1`, for which the result was inactive.

On to `C1CCC(SSC2CCCCC2)CC1`, for which the compound was called inactive.

On to `CCCCCCCC=O`, for which the call was inactive.

In the case of `Clc1cc(Cl)c(Cl)cc1Cl`, the outcome was inactive.

With `CNC(=O)[C@H]1O[C@@H](n2cnc3c(NCc4cc(Cl)ccc4OCc4cc(C)no4)ncnc32)[C@H](O)[C@@H]1N`, the result was inactive.
